According to PubChem BioAssay (NCATS):
Values joined by “and” are separate entries in the source; they are usually repeats but may differ in a detail not shown here. Identical values can stand only once. Results filed as inconclusive are left out. Active and inactive are the calls of the source. Unless noted, the call rests on the fitted dose curve; in most records, active means well fitted curve in either direction with a large enough effect (not every such curve was filed as active); inconclusive means small, poorly fitted or top-dose-only effect, or another doubt; inactive means flat fitted curve, though single readings scatter.

Columns and labels:
[1] = AP1 Signaling Pathway (AID 357); settings: ME-180 AP-1-bla reporter, EGF-induced, beta-lactamase ratio, 5 h; further: on the % scale 0 is the no-effect control and ±100 the full control effect
How it was run: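 In this screen, ME-180 cells in Opti-MEM with 0.5% dialyzed FBS received EC50 EGF and compound titrations for 5 h. AP-1 reporter beta-lactamase was detected via CCF4 ratio, giving AC50 for positive and negative modulators.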

[2] = NFAT Signaling Pathway (AID 444); settings: Jurkat NFAT-bla M1, carbachol, beta-lactamase ratio, 5 h;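 further: carbachol stimulus at about its EC50 of 1 µM final; on the % scale 0 is the no-effect control and ±100 the full control effect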
How it was run: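 Jurkat cells carrying an NFAT-driven β-lactamase reporter and co-transfected muscarinic M1 receptor were treated with compound plus carbachol (1 uM final, an EC50 level) for 5 h at 37 °C. CCF4 loading followed for 1 h at RT; 460/530 nm ratio gave %activity.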

[3] = Stat Signaling Pathway (AID 446); settings: ME-180 SIE beta-lactamase reporter, IL-6 stimulated, 5 h;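 further: ME-180 cervical cancer cells given 40 pM IL-6 alongside compound; SIE-controlled beta-lactamase reporter measured as 460/530 nm FRET emission ratio; on the % scale 0 is the no-effect control and ±100 the full control effect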
How it was run: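 Screening format detects activators and inhibitors alike: ME-180 SIE-bla cells stimulated at 40 pM IL-6 for 5 hrs with compound, then dual-emission beta-lactamase read at 405 nm excitation.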

[4] = biological target: Mitogen-activated protein kinase 10 (Mus musculus) (UniProt Q61831); test: JNK3 AlphaScreen Assay (AID 530); settings: JNK3 lysate, c-Jun phosphorylation; series mostly up to 25.6 µM;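 further: kinase came from lysate of stimulated human HepG2 cells; signal reports phosphorylation of biotinylated GST-cJun 1-79 at Ser73 with 10 µM ATP; on the % scale 0 is the no-effect control and ±100 the full control effect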
How it was run: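 Inhibitors reduce antibody binding to phosphorylated biotin-cJun, lowering AlphaScreen luminescence. Lysates from HepG2 cells pre-activated by IL-1beta plus TNF-alpha supplied JNK3; compounds were titrated.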

[5] = biological target: Cytochrome P450 1A2 (Homo sapiens) (UniProt P05177); test: p450-cyp1a2 (AID 410; calls by dose curve; further: potency means the concentration at half of the fitted maximal effect;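 on activity change, negative = inhibition: -100% = full effect of reference inhibitor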); settings: recombinant CYP1A2, luciferin-ME demethylation, luminescence; series mostly up to 25.6 µM
Cytochrome P450 1A2 (Homo sapiens), sequence (P05177 whole entry, looked up): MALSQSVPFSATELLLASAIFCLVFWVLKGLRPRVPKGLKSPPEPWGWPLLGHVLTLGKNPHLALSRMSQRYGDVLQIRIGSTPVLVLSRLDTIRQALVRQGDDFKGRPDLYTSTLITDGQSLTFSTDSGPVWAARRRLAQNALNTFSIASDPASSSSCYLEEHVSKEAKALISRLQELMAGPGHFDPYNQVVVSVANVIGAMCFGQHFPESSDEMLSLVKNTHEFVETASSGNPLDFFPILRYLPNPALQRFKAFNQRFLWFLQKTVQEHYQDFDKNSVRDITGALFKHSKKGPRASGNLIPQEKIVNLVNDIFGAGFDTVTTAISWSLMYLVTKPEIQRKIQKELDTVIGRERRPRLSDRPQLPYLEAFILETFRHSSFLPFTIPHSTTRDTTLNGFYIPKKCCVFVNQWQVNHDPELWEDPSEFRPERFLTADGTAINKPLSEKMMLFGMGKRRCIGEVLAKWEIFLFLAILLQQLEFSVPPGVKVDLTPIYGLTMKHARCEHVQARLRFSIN
How it was run: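 20nM CYP1A2 with 100uM Luciferin-ME (at Km) in 100mM KPO4; compound preincubated 10 min, NADPH regeneration added, 60 min at room temperature. Luciferin quantified by luminescence after detection reagent; normalized to 57 uM furafylline.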

[6] = biological target: Glucocorticoid receptor (Homo sapiens) (UniProt P04150); test: GR-GFP Redistribution (AID 450;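 active means compounds whose dose series gives a full or clear partial fitted curve of increased nuclear translocation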; further: potency means the concentration at half of the fitted maximal effect); settings: U2OS GR-GFP nuclear translocation, laser cytometry, 2 h
Glucocorticoid receptor (Homo sapiens), sequence (P04150 whole entry, looked up, the tested form may be a part): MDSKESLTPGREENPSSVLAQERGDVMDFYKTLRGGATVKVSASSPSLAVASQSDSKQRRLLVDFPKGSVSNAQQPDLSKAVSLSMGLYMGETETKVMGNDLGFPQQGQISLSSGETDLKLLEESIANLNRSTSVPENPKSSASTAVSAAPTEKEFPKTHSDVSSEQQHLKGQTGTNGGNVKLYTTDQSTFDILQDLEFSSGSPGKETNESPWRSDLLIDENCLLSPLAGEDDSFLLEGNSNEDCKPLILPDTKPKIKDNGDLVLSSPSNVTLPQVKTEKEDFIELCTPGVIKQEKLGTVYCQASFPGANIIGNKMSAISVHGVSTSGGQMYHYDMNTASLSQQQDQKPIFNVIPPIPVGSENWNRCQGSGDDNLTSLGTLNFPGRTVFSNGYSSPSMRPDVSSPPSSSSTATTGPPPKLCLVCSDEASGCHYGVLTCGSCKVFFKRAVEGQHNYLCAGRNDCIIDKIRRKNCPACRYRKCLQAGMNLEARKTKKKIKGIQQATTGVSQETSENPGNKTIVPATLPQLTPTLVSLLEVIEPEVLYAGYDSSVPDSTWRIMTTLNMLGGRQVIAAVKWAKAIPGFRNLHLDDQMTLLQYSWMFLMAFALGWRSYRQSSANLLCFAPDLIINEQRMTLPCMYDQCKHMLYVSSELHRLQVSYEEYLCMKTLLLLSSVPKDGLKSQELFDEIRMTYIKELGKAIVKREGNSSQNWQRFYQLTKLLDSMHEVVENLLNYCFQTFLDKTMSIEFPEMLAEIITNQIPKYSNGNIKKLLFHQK

[7] = biological target: Glucocorticoid receptor (Homo sapiens) (UniProt P04150); test: GR-EFC Redistribution (AID 451; calls by dose curve; further: potency means the concentration at half of the fitted maximal effect); settings: CHO-K1 GR-EFC translocation, beta-gal luminescence, 2 h
How it was run: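 CHO-K1 cells stably expressing nuclear-localized β-gal enzyme acceptor and GR fused C-terminally to the enzyme donor fragment; ligand-driven nuclear translocation restores β-gal by complementation. Compounds titrated up to 46 uM final, 2 h at 37 °C; luminescence read.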

[8] = Cell Viability - BJ (AID 421; calls by dose curve;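 further: potency means the concentration at half of the fitted maximal effect; cells exposed to compound for 40 hours at 37 °C before readout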); settings: BJ fibroblast viability, qHTS
How it was run: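 Cytotoxicity in human BJ foreskin fibroblasts is scored as loss of cellular ATP after a 40-hour exposure, measured by luciferase luminescence. Controls are DMSO and 100 uM tamoxifen.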

[9] = Cell Viability - Jurkat (AID 426;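 active means dose-dependent loss of cell ATP signal giving a full or clear fitted curve, ranked by lower potency value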; further: potency means the concentration at half of the fitted maximal effect); settings: qHTS
How it was run: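 Jurkat (Clone E6-1) cells, 5000/well in complete medium, exposed to compounds for 40 hr at 37C; intracellular ATP measured by CellTiter-Glo luminescence after 20 min at room temperature. AC50 from Hill fits.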

[10] = Cell Viability - Hek293 (AID 427;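 active means compounds whose dose-response curve shows a full or clear partial loss of cell viability, called from curve shape rather than a numeric limit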;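 further: potency means the concentration at half of the fitted maximal effect; cells exposed to compound for 40 hours at 37 °C before reading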); settings: qHTS
How it was run: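 qHTS, human embryonic kidney (adenovirus-transformed) cells; 40 hr cpd, 37 °C; CellTiter-Glo ATP luminescence. Norm: DMSO = 0, 100 uM tamoxifen = 100% inhibition. Hill-fit AC50.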

[11] = Cell Viability - HepG2 (AID 433; calls by dose curve;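 further: potency means the concentration at half of the fitted maximal effect; potency for ATP loss meaning cytotoxicity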); settings: qHTS
How it was run: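 Cytotoxicity read as ATP loss (CellTiter-Glo luminescence) after 40 hr compound exposure of HepG2, 1500 cells/well, 37 °C. AC50 by Hill equation; 0% set by DMSO, 100% inhibition by 100 uM tamoxifen.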

[12] = Cell Viability - SK-N-SH (AID 435; calls by dose curve; further: potency means the concentration at half of the fitted maximal effect); settings: SK-N-SH neuroblastoma cell viability qHTS
How it was run: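 qHTS cytotoxicity: CellTiter-Glo ATP luminescence after 40 h compound exposure of human neuroblastoma SK-N-SH cells at 37 °C. AC50 derived by Hill-equation fitting, with DMSO as basal and 100 uM tamoxifen as full inhibition.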

[13] = Cell Viability - N2a (AID 540; active means well fitted curve in the direction sought with a large enough effect; an effect the other way counts as inactive or inconclusive;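 further: plate controls were DMSO alone for no effect and tamoxifen control for full effect; nearly all actives have a fitted effect of over 45% in size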); settings: N2a mouse neuroblastoma cell viability; activity change, negative = cytotoxicity: at 92.2 µM (top of the series)
How it was run: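 Mouse neuroblastoma N2a cells, 1500/well, exposed to compounds 40 h at 37 °C in complete medium. Viability measured as cellular ATP by CellTiter-Glo luminescence; AC50 from Hill fits of concentration-response.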

[14] = Cell Viability - NIH 3T3 (AID 541; active means well fitted curve in the direction sought with a large enough effect; an effect the other way counts as inactive or inconclusive;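 further: plate controls were DMSO alone for no effect and tamoxifen positive control for full effect; nearly all actives have a fitted effect of over 25% in size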); settings: NIH 3T3 cell viability, qHTS; activity change, negative = cytotoxicity: at 92.2 µM (top of the series)
How it was run: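 Mouse NIH 3T3 fibroblasts, 1000 cells/well, rested 5 hr at 37 °C, then exposed to compound for 40 hr at 37 °C in complete medium. Viability read as intracellular ATP by CellTiter-Glo luminescence; AC50 from Hill-equation fits of concentration-response data.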

[15] = Cell Viability - HUV-EC-C (AID 542; active means well fitted curve in the direction sought with a large enough effect; an effect the other way counts as inactive or inconclusive; further: on the % scale 0 is the no-effect control and ±100 the full control effect; nearly all actives have a fitted effect of over 35% in size); settings: HUV-EC-C endothelial cell viability, qHTS; series mostly up to 92.2 µM
How it was run: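 HUV-EC-C human vascular endothelial cells, 1000/well, exposed to compound for 40 hr at 37 °C in complete medium. Intracellular ATP was read by CellTiter-Glo luminescence. AC50 came from Hill-equation fits of concentration-response data.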

[16] = Cell Viability - H-4-II-E (AID 543; active means well fitted curve in the direction sought with a large enough effect; an effect the other way counts as inactive or inconclusive; further: on the % scale 0 is the no-effect control and ±100 the full control effect; nearly all actives have a fitted effect of over 35% in size); settings: H-4-II-E rat hepatoma viability; series mostly up to 92.2 µM
How it was run: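 Rat hepatoma H-4-II-E cells, 1500 per well, treated 40 h at 37 °C in complete medium. Cellular ATP read by CellTiter-Glo luminescence; AC50 from Hill fits of concentration-response.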

[17] = Cell Viability - SH-SY5Y (AID 544; active means well fitted curve in the direction sought with a large enough effect; an effect the other way counts as inactive or inconclusive;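 further: 0% = DMSO alone and -100% = 100 µM tamoxifen; nearly all actives have a fitted effect of over 55% in size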); settings: SH-SY5Y neuroblastoma cell viability; viability change, negative = cytotoxic: at 92.2 µM (top of the series)
How it was run: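 SH-SY5Y human neuroblastoma cells (1500/well) incubated 5 h, then compound-treated 40 h at 37 °C in complete medium. Viability read as intracellular ATP by CellTiter-Glo luminescence after 20 min; AC50 from Hill-equation fits of qHTS concentration-response.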

[18] = Cell Viability - Renal Proximal Tubule (AID 545; active means well fitted curve in the direction sought with a large enough effect; an effect the other way counts as inactive or inconclusive;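 further: 0% = DMSO only and -100% = 100 µM tamoxifen; nearly all actives have a fitted effect of over 40% in size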); settings: renal proximal tubule cells viability, primary cells of rat origin; activity change, negative = cytotoxicity: at 91.7 µM (top of the series)
How it was run: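 Viability taken as intracellular ATP (CellTiter-Glo luminescence) after 40 hr, 37 °C compound treatment of primary proximal tubule cells from rat kidney, 1000 cells/well; Hill-equation fits of qHTS concentration-response data gave AC50.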

[19] = Cell Viability - Mesenchymal (AID 546; active means well fitted curve in the direction sought with a large enough effect; an effect the other way counts as inactive or inconclusive;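 further: cells exposed to compound for 40 hours before reading; 0% = DMSO only and -100% = 100 µM tamoxifen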); settings: mesenchymal cells viability, qHTS; activity change, negative = cytotoxicity: at 91.7 µM (top of the series)
How it was run: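 Normal human renal glomerulus-derived kidney mesenchymal cells, 1000 per well in complete medium, were treated with compounds for 40 hr at 37 °C. Viability was read as intracellular ATP by CellTiter-Glo luminescence; AC50 values came from Hill-equation fits of qHTS concentration-response data.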

CC(C)NC[C@@H](O)COc1cccc2ccccc12
inactive: activity change, negative = inhibition ([1]; at 17.2 µM (top of the series)) 7.5% and 12.8% and 4.83% | activity change, negative = inhibition ([1]; at 38 µM (top of the series)) 17.5% and 11.4% | activity change, negative = inhibition ([2]; at 17.2 µM (top of the series)) 5.75% and 5.85% and -11.9% | activity change, negative = inhibition ([2]; at 38 µM (top of the series)) 4.84% and 0.806% | activity, negative = inhibition ([3]; at 17.2 µM (top of the series)) -2.8% and 2.51% and -11.2% | activity, negative = inhibition ([3]; at 38 µM (top of the series)) 8.52% and -21.7% | outcome [4]

CNCCC=C1c2ccccc2CCc2ccccc21
inactive: activity change, negative = inhibition ([1]; at 7.69 µM (top of the series)) -6.8% | activity change, negative = inhibition ([1]; at 17.2 µM (top of the series)) 15.1% and 18.2% | activity change, negative = inhibition ([1]; at 38 µM (top of the series)) 16.2% | activity, negative = inhibition ([3]; at 7.69 µM (top of the series)) -5.09% | activity, negative = inhibition ([3]; at 17.2 µM (top of the series)) -1.99% and -5.78% | activity, negative = inhibition ([3]; at 38 µM (top of the series)) -27.8% | Potency [6] > 46 µM and > 20.6 µM | Potency [7] > 46 µM and > 20.6 µM and > 9.22 µM | outcome [4]
active: Potency [5] 25.1 µM | activity change, negative = inhibition ([2]; at 7.69 µM (top of the series)) -80.1% | activity change, negative = inhibition ([2]; at 17.2 µM (top of the series)) -86.8%

CCCCOc1cc(C(=O)NCCN(CC)CC)c2ccccc2n1
active: Potency [5] 5.01 µM
inactive: activity change, negative = inhibition ([1]; at 17.2 µM (top of the series)) 13.7% and 13.1% and 14.9% | activity change, negative = inhibition ([2]; at 17.2 µM (top of the series)) 3.91% and -0.708% and -6.28% | activity, negative = inhibition ([3]; at 17.2 µM (top of the series)) 0.235% and -1.92% and -8.41% | Potency [6] > 20.6 µM | Potency [7] > 20.6 µM | outcome [4]

CCOC(=O)n1ccn(C)c1=S
active: Potency [5] 12.6 µM
inactive: activity change, negative = inhibition ([1]; at 17.2 µM (top of the series)) 13.2% | activity change, negative = inhibition ([2]; at 17.2 µM (top of the series)) -13.3% | activity, negative = inhibition ([3]; at 17.2 µM (top of the series)) 4.14% | Potency [6] > 20.6 µM | Potency [7] > 20.6 µM | outcome [4]

O=C1CCC(c2ccc(-n3ccnc3)cc2)=NN1
inactive: activity change, negative = inhibition ([1]; at 38 µM (top of the series)) 14.9% | activity change, negative = inhibition ([2]; at 38 µM (top of the series)) 3.77% | activity, negative = inhibition ([3]; at 38 µM (top of the series)) 9.57% | Potency [6] > 46 µM | Potency [7] > 46 µM | outcome [4]
active: Potency [5] 0.158 µM

CC(=O)Oc1ccc(C(c2ccc(OC(C)=O)cc2)c2ccccn2)cc1
inactive: activity change, negative = inhibition ([1]; at 17.2 µM (top of the series)) -26.3% and -21% | Potency [5] | Potency [8] > 92 µM | Potency [9] > 92 µM | Potency [10] > 92 µM | Potency [11] > 92 µM | Potency [12] > 92 µM | activity change, negative = inhibition ([2]; at 17.2 µM (top of the series)) 7.84% and -13.9% | outcome [4] | Potency [13] | Potency [14] | Potency [15] | Potency [16] | Potency [17] | activity change, negative = cytotoxicity [18] -2.53% | activity change, negative = cytotoxicity [19] -3.78%
